# In the library only some 1.4% were active in any assay of this set; here they are far more common.
# GLS inh – inhibitors of human glutaminase (GLS); O94925; GLS enzymatic activity, qHTS titration; Potency, µM (top dose mostly 45.5 µM), usual class: inhibitors; 410,000 tested, 0.21% active; AID 624170
#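 Assay buffer: 45 mM KH2PO4 pH 8.2, 0.02% Tween-20. hKGA acts on L-glutamine (1 mM solution added); product glutamate is reported by an oxidase/peroxidase Amplex Red coupling, with fluorescence taken at baseline and 30 min.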
# mIDH1 inhibitor – human IDH1 R132H inhibition; IDH1-R132H enzyme, NADPH consumption, diaphorase/resazurin fluorescence; O75874; Potency, µM (series often up to 76.6 µM), most hits filed as inhibitors; AID 602179; 390,000 tested, 0.093% active; note: nearly all actives have a fitted effect of over 65% in size
#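 IDH1-R132H (0.5 ug/mL dispensed) in pH 7.5 Tris buffer was preincubated 30 min with compound, then given a substrate mix of 0.016 mM NADPH and 2 mM alpha-KG for 80 min at room temperature; remaining NADPH was read by diaphorase/resazurin fluorescence.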
# LDHA block – blocks human lactate dehydrogenase A | AID 1347041 | purified LDHA, NADH/diaphorase-resazurin fluorescence; hits give low values | P00338 | 480,000 tested, 0.15% active | activity change, % (values are at about 110 or 230 µM); in the data active = activity change below about -30%; inconclusive = mostly about -25% to -30%
#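 Resorufin fluorescence (ex540/em590), read at 0 and 20 min after diaphorase/resazurin addition, reports the NADH left after a 5 min room-temperature reaction of 2 nM human LDH5 with 0.06 mM NADH and 0.2 mM pyruvate.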
# TrxR1 substrate – rat thioredoxin reductase 1 substrate activity. O89049. purified TrxR1 substrate turnover, NADPH consumption readout. Potency, µM (series often up to 114 µM). 390,000 tested, 0.01% active; note: nearly all actives have a fitted effect of over 50% in size
# Target sequence (O89049 whole entry, looked up): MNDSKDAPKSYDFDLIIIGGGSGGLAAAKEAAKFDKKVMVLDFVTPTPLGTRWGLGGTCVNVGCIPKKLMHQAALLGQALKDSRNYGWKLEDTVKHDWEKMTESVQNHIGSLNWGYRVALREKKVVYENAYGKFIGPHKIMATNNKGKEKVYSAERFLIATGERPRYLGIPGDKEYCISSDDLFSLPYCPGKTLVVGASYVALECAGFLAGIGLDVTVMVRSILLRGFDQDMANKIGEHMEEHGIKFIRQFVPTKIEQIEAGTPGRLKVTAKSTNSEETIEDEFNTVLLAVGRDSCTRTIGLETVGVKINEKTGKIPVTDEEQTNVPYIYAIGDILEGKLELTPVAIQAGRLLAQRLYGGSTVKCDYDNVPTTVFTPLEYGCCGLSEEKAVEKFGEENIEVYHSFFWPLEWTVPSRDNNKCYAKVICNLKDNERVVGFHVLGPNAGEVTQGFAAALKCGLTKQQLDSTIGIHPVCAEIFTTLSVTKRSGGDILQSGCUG
#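 Rat TrxR1, dispensed at 90 nM, was prereduced with 400 uM NADPH (final) for 5 min at ~22 deg C, then incubated with compound 15 min before 400 uM selenite. A first-read NADPH fluorescence drop versus no-compound background flagged substrates.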
# PKM2 act – increases activity of human pyruvate kinase M2; 260,000 tested, 0.34% active; P14618; purified PKM2, Kinase-Glo ATP luminescence, activation; response scale: 0% is enzyme alone, no compound; AID 1631; Potency, µM (top dose mostly 57.5 µM), most hits filed as activators; note: nearly all actives have a fitted effect of over 55% in size
#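 Purified hPK-M2 (>95% pure) converted ADP (0.1 mM final) to ATP with 0.5 mM PEP in 50 mM imidazole pH7.2, KCl, MgCl2, Tween 20, BSA; 1 h at room temperature. ATP detected by Kinase-Glo luminescence.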
# rTrxR1 inhibitor – inhibitors of rat thioredoxin reductase 1; O89049; recombinant rTrxR1, NADPH fluorescence consumption, selenite substrate; Potency, µM (top dose mostly 114 µM), most hits filed as inhibitors; 390,000 tested, 1% active; note: nearly all actives have a fitted effect of over 65% in size
#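 Rat TrxR1 (90 nM in the dispensed reagent) was pre-reduced with 400 uM NADPH for 5 min at room temperature, then incubated with compound for 15 min. After 400 uM selenite was added, NADPH fluorescence (Ex 340/Em 450 nm) was followed for 8 min.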
# A number is an active result; - = inactive; ? = inconclusive; . = not tested or not shown; ! = repeats disagree; [ ] = remark or other dose. Unless noted, calls come from the whole dose curve; as a rule, active = well fitted curve in the direction sought with a large enough effect; inconclusive = small, poorly fitted or top-dose-only effect, or another doubt; inactive = no such curve, though single readings can be large; an effect the other way counts as inactive or inconclusive.
SMILES,GLS inh,mIDH1 inhibitor,LDHA block,TrxR1 substrate,PKM2 act,rTrxR1 inhibitor
Cc1ccc2[nH]c(=O)c(CN(Cc3ccco3)S(=O)(=O)c3c(C)ccc4nsnc34)cc2c1,-,-,-,-,-,28.2µM
CC(C)Cn1cnc2c(Sc3c([N+](=O)[O-])ncn3C)nc(N)nc21,-,-,-,-,.,2µM
CCOc1cccc2cc(-c3nc(-c4ccccc4F)no3)c(=O)oc12,.,.,-34.5,.,.,.
Cc1ccnc(Sc2ccc([N+](=O)[O-])cc2[N+](=O)[O-])n1,-,-,-,-,-,20µM
COc1cc(/C=C2\C(C)=C(C#N)c3nc(N)c(C#N)c(C)c32)ccc1OCC(=O)O,?,?,-,-,-,32µM
COc1cc(/C=C/C(=O)OCC(=O)N2CCCc3ccccc32)ccc1O,10µM,-,-,-,.,-
CC(C)Oc1ccc(C(=O)CCN2CCCCC2)cc1,-,-,-,-,-,?
CC(O)CNC(=O)Nc1sc2c(c1C#N)CC(C)(C)OC2 (stereo not given),.,.,-,.,.,.
Cc1ccc(/C=C2/C(=O)N(c3ccccc3)C(=S)N2C)o1,-,-,-,-,?,20µM
COc1ccccc1CC(=O)NC(C)C1CC2CCC1C2 (stereo not given),.,.,-,.,.,.
COc1ccccc1NC(CC(=O)c1ccccc1)C(=O)OCC(=O)c1ccc(Cl)cc1 (stereo not given),.,.,-,.,.,.
CCOc1ccc(S(=O)(=O)N2CCc3ccccc3C2)cc1,-,-,-,-,-,-
CC(=O)Nc1ccc2c(=O)n(-c3ccccc3)sc2c1,6.3µM,-,-,.,.,.
Cn1c(=O)c([N+](=O)[O-])c(-n2ccnc2)c2ccccc21,-,-,-,-,-,10µM
Cc1ccc(NC(=O)CN(C)C(=O)c2cccc(S(=O)(=O)N3CCc4ccccc4C3)c2)cc1,-,-,-,.,.,.
CC(=O)Nc1ccc(-c2cn3ccsc3n2)cc1,-,-,-,-,-,-
CCN(CC)c1nc2ccccc2nc1C(=O)Nc1ccc(Cl)cc1,.,.,-,.,.,.
O=C(O)c1ccc(NC(=O)c2ccc(Br)o2)cc1,.,.,-,.,.,.
CCOC(=O)C1=C(C)N=c2s/c(=C\c3ccc(OCC(=O)O)cc3)c(=O)n2C1c1ccccc1 (stereo not given),-,-,-,-,-,-
N#C/C(=C/c1ccc(O)cc1)c1nc2ccccc2o1,.,.,-,.,.,.
O=c1[nH]c(/C=C2\C=Nc3ccccc32)c(O)n1Cc1ccccc1F,7.94µM,-,-,-,-,-
COc1cccc(C(=O)C(C#N)=C(SC)SC)c1,-,-,-,-,?,20µM
Cn1nc(C(=O)N2CCOCC2)cc1C(=O)Nc1cc(Cl)cc(Cl)c1,.,.,-,.,.,.
COc1ccccc1NC1=C(NC(C)=O)C(=O)c2ccccc2C1=O,-,-,-,-,-,4.5µM
CCc1ccc(OC(=O)c2ccccc2I)cc1,.,.,-,.,.,.
SMILES,GLS inh,mIDH1 inhibitor,LDHA block,TrxR1 substrate,PKM2 act,rTrxR1 inhibitor
COc1ccc2oc(=O)c(-c3nnc(NCc4ccco4)s3)cc2c1,-,-,-,-,-,15.8µM
O=C1NC(Cc2ccccc2)C(=O)N1Cc1ccccc1 (stereo not given),-,-,-,-,.,-
COc1ccc(-n2nc(C#N)c(Cl)cc2=O)cc1,-,-,-,-,-,6.3µM
O=c1cc(Br)c(O)c(Br)cc1Br,-,-,-,-,.,3.2µM
CC(C)C(=O)N1CCN(C(=O)c2cn(C)c3ccccc23)CC1,.,.,-,.,.,.
O=C1C(Cl)=C(Nc2ccc3cn[nH]c3c2)C(=O)c2ccccc21,-,-,-,?,-,?
COc1ccc(CC(=O)NC(C)c2nnc(SCC(=O)c3ccc(F)cc3)n2C)cc1 (stereo not given),.,.,-,.,.,.
CCCN=C1N/C(=C\c2ccco2)C(=O)N1c1ccccc1,-,-,-,-,-,-
Fc1cccc(Cl)c1CNCCOc1ccccn1,.,.,-,.,.,.
O=C(/C=C/c1ccc(Cl)cc1)c1cccnc1,-,-,-,-,-,32µM
O=S(=O)(NCC1CCCO1)c1cc(Cl)ccc1Cl (stereo not given),-,-,-,-,-,-
O=C(NCCOC(=O)c1ccc(C(=O)OCCNC(=O)c2cccnc2)s1)c1cccnc1,-,-,-,-,15.8µM,-
Cc1ccc(-c2cc(C(=O)Nc3cccnc3)c3ccccc3n2)o1,-,-,-,-,-,8.9µM
CC(Nc1ccc(Cl)cc1)C(=O)NC(N)=O (stereo not given),.,.,-,.,.,.
O=C(Oc1oc(-c2ccco2)nc1C=Nc1ccccc1)c1ccoc1,-,-,-,-,-,3.55µM
Cc1ccc(S(=O)(=O)NCCOC(=O)Nc2sc(=S)n(C)c2C)cc1,-,-,-,-,-,7.08µM
COc1ccccc1NC(=O)CSc1ccc(-c2ccco2)nn1,-,-,-,-,-,50µM
COc1ccc(NC(=O)CSc2nc(C)cc3c2C(=O)OC3)cc1,.,.,-,.,.,.
O=C(CCl)Nc1cccc(-c2cnc3ccccc3n2)c1,-,-,-,-,-,20µM
CCCN(CCC)S(=O)(=O)c1ccc(SCC(=O)OCC)c([N+](=O)[O-])c1,.,.,-,.,.,.
CSc1nc(O)c(/C=C2\C=Nc3ccccc32)[nH]1,-,-,-,-,-,-
Cc1[nH]c2ccccc2c1C(=O)COC(=O)Cc1c[nH]c2ccccc12,.,.,-,.,.,.
COc1ccccc1C(OC(=O)c1cccs1)C(=O)NCc1ccco1 (stereo not given),-,-,-,-,-,16µM
CCN(CC)c1ccc(NC(=O)Nc2ccccc2)cc1,12.6µM,-,-,-,.,-
CCn1c(=O)n(CC)c2cc(Sc3ccccc3)c(NC(=O)c3ccccc3)cc21,.,.,-,.,.,.
O=C(NNC1=C(C(=O)C(F)(F)F)CCC1)c1ccccc1O,-,-,-,-,-,-
CN(Cc1ccc(C(N)=O)cc1)Cc1ccsc1,.,.,-,.,.,.
Cc1[nH]c2ccccc2c1C(c1ccccn1)N1CCC(C(N)=O)CC1 (stereo not given),-,-,-,-,-,1.58µM
O=c1[nH]c(N/N=C/c2cc3c(cc2[N+](=O)[O-])OCO3)nc2ccccc12,-,-,-,-,40µM,-

# High-throughput results deposited in PubChem BioAssay by National Center for Advancing Translational Sciences (NCATS).
